Laboratory results from PubChem BioAssay AID1851 (National Center for Advancing Translational Sciences (NCATS), 2009).
Screen size: about 16,000 compounds; about 5,100 (32%) were called active. Inconclusive results (about 25%) are left out. Some of the results follow. Unmarked numbers belong to inactive results. Calls come from the whole dose curve; as a rule, active = well fitted curve in the direction sought with a large enough effect; inconclusive = small, poorly fitted or top-dose-only effect, or effect the other way; inactive = no such curve, though single readings can be large or run the other way.

The molecules below were run against Cytochrome P450 3A4 (Homo sapiens) (UniProt P08684) (assay: Cytochrome panel assay with activity outcomes). Details: recombinant CYP, pro-luciferin dealkylation, luminescence, p450-cyp3a4; series mostly up to 57.1 µM; activity, negative = inhibition: at the top concentration.
% is set by controls: 0 for no effect and ±100 for the full control effect.

Chain of Cytochrome P450 3A4 (Homo sapiens) (P08684 whole entry, looked up): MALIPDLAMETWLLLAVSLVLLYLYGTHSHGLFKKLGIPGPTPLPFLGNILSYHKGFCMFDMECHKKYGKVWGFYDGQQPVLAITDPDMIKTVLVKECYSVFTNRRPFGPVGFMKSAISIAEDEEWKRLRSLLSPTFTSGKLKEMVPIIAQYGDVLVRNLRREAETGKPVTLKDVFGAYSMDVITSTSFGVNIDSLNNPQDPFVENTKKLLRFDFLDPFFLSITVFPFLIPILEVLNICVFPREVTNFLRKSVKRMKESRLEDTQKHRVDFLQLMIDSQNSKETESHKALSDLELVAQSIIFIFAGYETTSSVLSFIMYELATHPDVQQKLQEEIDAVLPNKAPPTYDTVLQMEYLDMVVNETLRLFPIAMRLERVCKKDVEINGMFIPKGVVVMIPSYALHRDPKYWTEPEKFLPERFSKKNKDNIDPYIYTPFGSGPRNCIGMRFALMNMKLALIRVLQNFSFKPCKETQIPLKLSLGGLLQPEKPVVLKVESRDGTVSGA

| Compound | activity, negative = inhibition | AC50 |
| --- | --- | --- |
| CCCC(=O)Nc1cccc(Oc2nc(C)cc(C)c2C#N)c1 |  | 14.1 µM (active) |
| CC(=O)Nc1nc(NC(C)=O)c2[nH]c(CO)nc2n1 | -3.45% [at 11.4 µM] |  |
| O=C(c1cnccn1)N1CCC[C@@]2(CCN(c3ccccc3)C2)C1 |  | 7.94 µM (active) |
| O=C(Nc1cc(C(=O)Nc2ccc(S(=O)(=O)O)cc2S(=O)(=O)O)cc(C(=O)Nc2ccc(S(=O)(=O)O)cc2S(=O)(=O)O)c1)Nc1cc(C(=O)Nc2ccc(S(=O)(=O)O)cc2S(=O)(=O)O)cc(C(=O)Nc2ccc(S(=O)(=O)O)cc2S(=O)(=O)O)c1 |  | inactive |
| C#CCCCO/N=C1/C[C@@H](O)[C@@H](O)[C@@H]2[C@H]3C(=O)N(c4ccc(F)cc4F)C(=O)[C@@H]3CC[C@H]12 |  | 3.98 µM (active) |
| CC1CC(=O)c2cnc(N)nc2C1 (centres undefined) | 6.35% |  |
| COCCNC(=O)c1ccc2c(c1)ncn2-c1ccc(F)c(F)c1 | -10.9% |  |
| CN(Cc1ccco1)c1ncnc2ccc(-c3cccnc3)cc12 |  | 3.98 µM (active) |
| COc1ccccc1CC(=N)N1C[C@@H]2C(=O)CCC(c3ccccc3)(c3ccccc3)[C@@H]2C1 |  | 3.16 µM (active) |
| COC(=O)COc1ccc2c(-c3cccc([N+](=O)[O-])c3)cc(=O)oc2c1 | -28.1% |  |
| Cc1nc(-c2c(C(F)(F)F)noc2-c2ccc(O)cc2O)cs1 |  | 0.501 µM (active) |
| Cc1cccc(CNc2cc(-c3c(C)noc3C)ncn2)c1 |  | 5.01 µM (active) |
| CN(C)C(=O)c1ccc(-c2cncnc2NCc2cccs2)cc1 |  | 3.16 µM (active) |
| S=c1nc(-c2ccccc2)oc2c1CCCC2 | -8.21% |  |
| COc1ccc2[nH]cc(CCNc3cc(-c4cccnc4)ncn3)c2c1 |  | 3.98 µM (active) |
| CCCCN1CCC(n2c(=O)[nH]c3ccccc32)CC1 | -14.6% |  |
| CCOC(=O)C1CCN(C(=O)C2CCN(S(=O)(=O)N3CCCC3)CC2)CC1 | 6.47% |  |
| COC(=O)C1=C(C)NC2=C(C(=O)CCC2)C1c1cn(Cc2ccc(Cl)cc2Cl)nc1-c1ccccc1 (centres undefined) |  | 2.51 µM (active) |
| O=C(Oc1ccc2ccccc2c1Br)N1CCCCCC1 |  | 14.1 µM (active) |
| CCN(CC)C(=O)c1ccc(O)c(OC)c1 | -14.6% [at 25.6 µM] |  |
| O=C(O)CCNc1ccccc1C(=O)O | -9.69% [at 11.4 µM] |  |
| Cc1noc(C)c1-c1nc(N2CCOCC2)c2ccccc2n1 |  | 6.31 µM (active) |
| CC(=O)Nc1ccc(S(=O)(=O)NCC2CCC(C(=O)NCCC(C)C)CC2)cc1 (centres undefined) |  | 17.8 µM (active) |
| Cc1nc([N+](=O)[O-])c(N2CCN(C)CC2)n1Cc1ccccc1 | -12.8% |  |
| C[C@@]1(O)CCOC(=O)C1 | -3.83% [at 25.6 µM] |  |

| Compound | activity, negative = inhibition | AC50 |
| --- | --- | --- |
| COCCCn1c(=S)[nH]c2ncccc2c1=O | -24.6% |  |
| COc1ccccc1CN(Cc1cc2cc3c(cc2[nH]c1=O)OCCO3)Cc1nnnn1Cc1ccco1 |  | 10 µM (active) |
| COc1cccc2cc(NC(=O)C3CCCCC3)c(=O)oc12 | -11.8% |  |
| O=C(NC(=S)Nc1ccc2c(c1)OCO2)c1ccccc1 |  | 0.631 µM (active) |
| CCOc1ccc(N2C(=O)/C(=C/c3cccs3)N(CC(=O)OC)C2=S)cc1 | -26.9% |  |
| CC[N+](C)(CC)CCOC(=O)C1c2ccccc2Oc2ccccc21 | -8.91% [at 25.6 µM] |  |
| C=CC[C@@H]1C=C[C@@H](O/N=C\[C@@H](OC)[C@H](C)/C=C\CC(=O)OC)[C@@H](CO)O1 |  | 3.16 µM (active) |
| COc1cc(CNCCc2c[nH]c3ccccc23)ccc1OCc1ccccc1F |  | 7.08 µM (active) |
| COC(=O)c1c(NC(C)=O)sc(Cc2ccccc2)c1C |  | 14.1 µM (active) |
| O=C(NC1CCCCCC1)c1cccs1 |  | 14.1 µM (active) |
| CC(C)(C)c1cc(Br)c(O)c(CN(Cc2cc(C(C)(C)C)cc(Br)c2O)C2CCCCC2)c1 | -3.9% [at 11.4 µM] |  |
| C=CCn1c(SCc2ccc(C(=O)Nc3ccccc3)cc2)nnc1-c1ccccc1 |  | 4.47 µM (active) |
| COc1ccccc1CCn1c(=O)c(-c2cc(F)cc(F)c2)nc2cncnc21 |  | 0.398 µM (active) |
| COc1cc(/C=N/O)cc(Br)c1OCc1ccc(Cl)cc1 |  | 15.8 µM (active) |
| CC1=C(C#N)C(NC(=O)C2CCCCC2)(C(F)(F)F)C(=O)N1 (centres undefined) | -17.3% |  |
| COCCn1c(=O)c(-c2cccc(C#N)c2)nc2cnc(Oc3ccc(OC)cc3)nc21 |  | 2.51 µM (active) |
| Cc1ccccc1OCC(=O)NC(=S)Nc1ccc(Br)c(C)n1 | -6.09% |  |
| COc1cccc(-c2ccc3ncnc(NCc4cnc(C)cn4)c3c2)c1 |  | 7.94 µM (active) |
| O=C1c2ccccc2-c2n[nH]c3cccc1c23 |  | 3.98 µM (active) |
| O=c1n(-c2ccccc2)c(=O)n2n1CC[C@H]1/C(=N\OCc3ccccc3)[C@H]3O[C@@H]3[C@@H](O)[C@@H]12 | -7.77% [at 11.4 µM] |  |
| CC1(C)SC(=S)N(Cc2ccc3c(c2)OCO3)C1N(O)C(=O)NC1CCCCC1 (centres undefined) |  | 1.12 µM (active) |
| c1ccc(-c2nc3ccccc3o2)nc1 | -18.2% |  |
| O=C(NCC1CCCO1)C(c1cccnc1)N(C(=O)Cc1cccs1)c1ccccc1 (centres undefined) |  | 3.98 µM (active) |
| CNc1nc(Cl)nc(NC(C)(C)C)n1 | -12% |  |
| CC(C)(CN)CN | -13.3% [at 11.4 µM] |  |

| Compound | activity, negative = inhibition | AC50 |
| --- | --- | --- |
| COc1cc2c(c(O)c1OC)C(=O)C(OC)CCC2 (centres undefined) | -10.9% |  |
| O=C(Nc1cnc2ccccc2c1)c1cccc(-n2cnnn2)c1 | 20.1% |  |
| Cc1noc(C)c1C(=O)N1CCC2(CCCN(C(=O)NC(C)C)C2)CC1 | -6.25% |  |
| c1csc(CNc2ccnc(-c3ccc4c(c3)OCO4)n2)c1 |  | 1 µM (active) |
| CCCCN1C(=O)C(NC(=O)c2cccnc2)(C(F)(F)F)C2=C1CC(C)(C)CC2=O (centres undefined) |  | 7.94 µM (active) |
| C[C@H](C[C@H](N)C(=O)O)C(=O)O | -6.08% |  |
| C[C@H]1C=C2C=C[C@H](C)[C@H](CC[C@@H]3C[C@@H](O)CC(=O)O3)[C@H]2[C@@H](OC(=O)[C@@H](C)CCO)C1 |  | 12.6 µM (active) |
| CN(C)CCCNC(=O)CCc1nc2ccccc2c(=O)[nH]1 | -18.4% |  |
| COc1cc2cc(CN(CCCO)S(=O)(=O)c3ccccc3Cl)c(=O)[nH]c2cc1OC |  | 14.1 µM (active) |
| COC(=O)c1[nH]c(C)c(/C(O)=C2\C(=O)C(=O)N(CCN(C)C)C2c2cccs2)c1C (centres undefined) | -29.9% |  |
| O=C(N/N=C1/C[C@@H](O)[C@@H](O)[C@@H]2[C@@H]3C(=O)N(Cc4ccc5c(c4)OCO5)C(=O)[C@H]3CC[C@H]12)OCc1ccccc1 |  | 3.98 µM (active) |
| CN(C(=O)COc1cccc(Br)c1)C1CCS(=O)(=O)C1 (centres undefined) | -25.4% |  |
| Cc1c(NC(=O)CSc2nnc3c4ccccc4n(CCc4ccccc4)c3n2)c(=O)n(-c2ccccc2)n1C |  | 10 µM (active) |
| O=C(c1cnccn1)N1CCC2(CC1)CN(c1ccncc1)C2 | -3.55% |  |
| CN1CCC2(CC1)CCN(C(=O)c1ccncc1)CC2 | -7.59% |  |
| C/C(CCN1CCCCc2nc(C)c(C)cc21)=N\O[C@@H](C)CN1CCCCc2nc(C)c(C)cc21 |  | 3.98 µM (active) |
| Cc1ccc(C(=O)COC(=O)c2ccccc2N2C(=O)C3C4CCC(C4)C3C2=O)cc1C (centres undefined) |  | 12.6 µM (active) |
| CCOC(=O)c1[nH]c2cc3c(cc2c1NC(=O)CN1CCc2ccccc2C1)OCO3 |  | 0.708 µM (active) |
| Cc1c(Cl)c(S(N)(=O)=O)cc(S(N)(=O)=O)c1NC(=O)c1ccc(Cl)cc1 | 3.55% [at 11.4 µM] |  |
| COc1ccc(C(=O)n2c(SC)nc3cc4c(cc32)OCCO4)cc1 | -12% [at 2.29 µM] |  |
| CCn1c(C)nc2cc(S(=O)(=O)C(F)F)ccc21 | 9.09% [at 11.4 µM] |  |
| CC(C)[C@](N)(C(=O)O)c1ccccc1 | -13.2% [at 11.4 µM] |  |
| NS(=O)(=O)c1cc2c(cc1Cl)=NC(CCC(=O)O)=NS=2(=O)O | 15.3% [at 11.4 µM] |  |
| CO[C@@H]1COC(=O)[C@H](CCSC)NC(=O)C/C=C\[C@@H](C)COC(=O)[C@@H]2CCCN2C(=O)C/C=C\[C@H]1C | -23.1% [at 11.4 µM] |  |
| COCCCNCCCCOc1c(Cl)cc(C)cc1Br | -14.4% [at 2.29 µM] |  |

| Compound | activity, negative = inhibition | AC50 |
| --- | --- | --- |
| CCCCCCCCCCCCC(=O)N1CCCC[C@H]1CNC(=O)[C@@H](N)CCCCN | -26.5% |  |
| Cc1ccc(Nc2nc(-c3sc(NC(=O)c4ccc([N+](=O)[O-])cc4)nc3C)cs2)cc1 |  | 10 µM (active) |
| O=C(O)C1(C(=O)O)CCN(S(=O)(=O)c2ccccc2)CC1 | -12.3% [at 11.4 µM] |  |
| Cc1nn(C)cc1C(=O)NNC(=S)Nc1ccccc1 | 3.36% [at 2.29 µM] |  |
| Cn1c(=O)c(-c2ccc(Cl)cc2)nc2cnc(OCc3ccccc3)nc21 | 19.1% |  |
| O[C@@H](c1cc([C@@]23C[C@H]4CC[C@@H]2C[C@H](C4)C3)nc2c(Cl)cc(Cl)cc12)[C@@H]1CCCCN1 | -22.3% [at 11.4 µM] |  |
| CCOC(=O)C1CCN(C(=O)C2CCN(c3nc4ccc(OC)cc4s3)CC2)CC1 | 18.5% |  |
| CCOc1ccc(-n2c(=O)[nH]cc(C(=O)N3CCCc4ccccc43)c2=O)cc1 |  | inactive |
| CC(=O)N1CCC2(CCCN(c3ncccn3)C2)CC1 | 5.39% |  |
| CS(=O)(=O)Nc1cccc(-c2ccc3ncnc(NCc4cccs4)c3c2)c1 |  | 3.16 µM (active) |
| CC1(C)[C@@H]2CC[C@]1(CC(=O)O)[C@H](Cl)C2 | -12.3% [at 11.4 µM] |  |
| COc1ccc(/C(O)=C2/C(=O)C(=O)N(CCCC(=O)O)C2c2ccc(OC)cc2)cc1 (centres undefined) | 3% |  |
| COc1ccc(C(=O)NCC(=O)OCc2cccc(Br)c2)cc1 |  | 7.94 µM (active) |
| CCCCN1C(=O)C(NC(=O)C2CC2)(C(F)(F)F)C2=C1CC(C)(C)CC2=O (centres undefined) | 5.27% [at 2.29 µM] |  |
| COc1ccc(-c2nc3cnc(N4CCOCC4)nc3n(CCc3ccccc3)c2=O)cc1 | -9.07% |  |
| C/C(N)=C(/C#N)C(=O)CSc1nnc(COc2cc(C)ccc2C)o1 |  | 3.55 µM (active) |
| CC(C)Oc1ccc2c(=O)c3cc(C(=O)O)ccc3oc2c1 | -21.8% |  |
| Cc1ccc(N2C(=O)c3n[nH]c(C)c3C2c2ccccn2)cc1 (centres undefined) |  | 14.1 µM (active) |
| CCCNC(=O)N1CCC(C(=O)c2ccc(F)cc2)CC1 | -0.769% [at 2.29 µM] |  |
| COc1ccccc1CNc1ncnc2ccc(-c3ccc(N(C)C)cc3)cc12 |  | 2 µM (active) |
| CCOCCCNC(=O)CCS(=O)(=O)Cc1ccc(C)cc1 | -15.2% |  |
| COc1ccc(C2c3c(ncn(CCN4CCOCC4)c3=N)Oc3ccc4ccccc4c32)cc1OC (centres undefined) |  | 3.16 µM (active) |
| O=C(CSc1nc2ccccc2c(=O)n1NC(=O)Cc1ccccc1)NCc1ccccc1Cl |  | 5.62 µM (active) |
| CN(CC(=O)Nc1cccc2c1CCCC2)S(=O)(=O)c1ccc(Br)cc1 |  | 8.91 µM (active) |
